BAZ2B inh: inhibitors of human BAZ2B bromodomain | Q9UIF8 | AlphaScreen BAZ2B-H3K14Ac peptide displacement | Potency, µM (series often up to 114 µM), for inactives: at the highest dose activity change, negative = inhibition, actives largely listed as inhibitors | actives 4.4% (n = 360,000); note: % is set by controls: 0 for no effect and ±100 for the full control effect; nearly all actives have a fitted effect of over 60% in size
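AlphaScreen luminescence quantifies BAZ2B engagement of H3K14Ac peptide; the protein and biotinylated peptide are both at 50 nM final, buffer PBS pH 7.4 with 0.01% Tween-20, all steps at room temperature.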
HP1b binding inh: blocks HP1-beta chromodomain binding to methylated histone tails | P83916 | AlphaScreen HP1-beta / biotin-H3K9me3 peptide binding | Potency, µM (doses to about 114 µM), inactives show top-dose activity change, negative = inhibition, hits mostly inhibitors | actives 0.56% (n = 390,000) | AID 540317; note: nearly all actives have a fitted effect of over 70% in size
Target sequence (P83916 whole entry, looked up): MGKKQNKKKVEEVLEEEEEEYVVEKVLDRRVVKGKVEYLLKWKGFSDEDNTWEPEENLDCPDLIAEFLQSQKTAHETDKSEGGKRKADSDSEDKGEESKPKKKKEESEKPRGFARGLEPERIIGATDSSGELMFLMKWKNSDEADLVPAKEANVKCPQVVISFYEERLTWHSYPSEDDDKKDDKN
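HP1-beta protein (50 nM final) preincubated 30 min at room temperature with biotinylated H3(1-18)K9me3 peptide (50 nM) in PBS pH 7.4, 0.01% Tween-20, then compound added for 30 min. AlphaScreen streptavidin donor/nickel chelate acceptor beads (10 ug/mL final), 30 min dark, luminescence read.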
JMJD2A Tudor: JMJD2A Tudor domain (human) inhibition; O75164; AlphaScreen JMJD2A-Tudor / H3K4me3 peptide binding; Potency, µM (highest dose often 114 µM), for inactives: top-dose activity change, negative = inhibition, usual class: inhibitors; actives 4.4% (n = 390,000); note: % is set by controls: 0 for no effect and ±100 for the full control effect; nearly all actives have a fitted effect of over 50% in size
G9a inh: G9a (human) methyltransferase inhibition; Q96KQ7; G9a H3K9 monomethylation, AlphaScreen, 2 h; Potency, µM (top dose mostly 102 µM), inactives show at the highest dose activity, negative = inhibition, actives largely listed as inhibitors; actives 8.8% (n = 350,000); AID 504332; note: % is set by controls: 0 for no effect and ±100 for the full control effect; nearly all actives have a fitted effect of over 75% in size
Target sequence (Q96KQ7 913-1193 limits assumed): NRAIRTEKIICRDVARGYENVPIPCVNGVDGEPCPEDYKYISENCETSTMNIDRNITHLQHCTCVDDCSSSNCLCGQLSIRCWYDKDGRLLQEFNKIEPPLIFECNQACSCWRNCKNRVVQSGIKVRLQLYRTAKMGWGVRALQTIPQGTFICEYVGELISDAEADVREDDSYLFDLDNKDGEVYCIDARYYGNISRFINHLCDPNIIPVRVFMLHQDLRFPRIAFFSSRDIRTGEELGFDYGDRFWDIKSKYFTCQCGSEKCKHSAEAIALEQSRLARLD
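Step 1: enzyme (final 20 nM) with compound, 15 min RT. Step 2: substrate peptide 500 nM and SAM 20 uM, 2 h RT. Step 3: anti-H3K9me1 antibody and AlphaScreen beads, 10 min, then plate read.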
L3MBTL1 block: inhibitors of human L3MBTL1; Q9Y468; AlphaScreen L3MBTL1–H3K9me1 peptide binding; Potency, µM (highest dose often 57.1 µM), for the others: at the highest dose activity, negative = inhibition, actives largely listed as inhibitors; actives 0.66% (n = 230,000); note: % is set by controls: 0 for no effect and ±100 for the full control effect; nearly all actives have a fitted effect of over 60% in size
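L3MBTL1 50 nM + b-AHA-H3(1-15)K9me1 75 nM, 30 min RT; compound added, 30 min RT; streptavidin donor/Ni-chelate acceptor beads 10 ug/mL each final, 30 min RT dark; AlphaScreen read.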
Active calls of the source: *; ? = inconclusive; nt = no result given; [ ] = another dose, or the depositor's remark. The list is not random: actives were taken first. Their share in the collection is about 11%. Calls come from the whole dose curve; as a rule, active = well fitted inhibition curve with a large enough effect; inconclusive = small, poorly fitted or top-dose-only effect; inactive = no such curve, though single readings can be large or run the other way. Potency is the fitted concentration of half-maximal effect.

SMILES	BAZ2B inh	HP1b binding inh	JMJD2A Tudor	G9a inh	L3MBTL1 block
O=c1[nH]c2ccccc2c(O)c1O	2%	?	50µM*	0.71µM*	6%
COc1ccc(CNC(=O)c2ccc(-c3nc(CSc4ccc(C)cc4)c(C)o3)cc2)c(OC)c1	-14%	27%	-16%	-38%[59 µM]	nt
CC(C(=O)Nc1ccc(C(=O)O)cc1)N1C(=O)c2ccccc2C1=O (centres undefined)	7%	26%	-23%	22%[2.33 µM]	4%
Cc1nn(Cc2ccc(Cl)cc2)c2sc(C(=O)O)cc12	-20%	-1%	-23%	1µM*	nt
CCOc1ccc(N(CC)S(=O)(=O)N2CCCC(C(=O)NCc3ccccc3OCC)C2)cc1 (centres undefined)	-12%	38%	-13%	-2%[59 µM]	nt
CCC(C)NC(=O)c1ccccc1NC(=O)CN1C(=O)c2cccc3cccc1c23 (centres undefined)	5%	66%	22%	26%[59 µM]	nt
O=C(NNC1=C(C(=O)C(F)(F)F)CCC1)c1cccc(O)c1	0%	16%	-20%	1%[59 µM]	-5%
CN(C)CCN(C(=O)c1ccc(N2C(=O)CCC2=O)cc1)c1nc2cc3c(cc2s1)OCCO3	?	nt	nt	32µM*	nt
COc1cccc(CCNC(=O)Cn2c(-c3cccs3)cc3ccccc32)c1	-11%	26%	-10%	-37%[59 µM]	nt
Cc1cc(C)c(NC(=O)Cn2c(=O)n(CC(=O)NCc3ccccc3Cl)c(=O)c3sccc32)c(C)c1	1%	27%	9%	1%[59 µM]	nt
CCOC(=O)CSc1nc(N)c(C#N)c(-c2ccc(OCC)cc2)c1C#N	-4%	20%	-10%	45µM*	9%
CCCCN(C)C(=O)C1CCN(Cc2ccc(OCc3ccccc3)cc2)CC1	?	-51%	3.5µM*	?	11%
Cn1ccnc1SCC(=O)c1ccc(Cl)cc1	-37%	2%	-18%	50µM*	nt
Oc1ccc2cc(Br)ccc2c1CN1CCCC1	nt	-19%	-12%	?	-2%
O=C(/C(=C/O)N=Nc1cccc(C(F)(F)F)c1)c1ccccc1	25µM*	?	45µM*	45µM*	?
Cc1ccc(Cl)cc1S(=O)(=O)N1CCC(C(=O)NC2CCN(Cc3ccccc3)CC2)CC1	2%	20%	-6%	17%	nt
COc1cc(/C=N/NC(=Nc2ccc(C)cc2)c2nc3ccccc3s2)ccc1O	45µM*	0%	?	14µM*	nt
Cc1ccc(N2C(=O)/C(=C/c3ccco3)SC2=S)cc1	?	-16%	?	-17%	-20%
COc1ccc(-n2c(N)c(C(=O)NCc3ccco3)sc2=S)cc1	-5%	10%	-27%	?	-18%
CCC(C)(C)c1ccc(Oc2ccc(N)cc2)cc1	?	?	56µM*	40µM*	-26%
Cc1cc(C)nc(NS(=O)(=O)c2ccc(NC(=O)CSc3nc(-c4ccccc4)c(C#N)c(=O)[nH]3)cc2)n1	nt	26%	-6%	79µM*	nt
CCC(C)NC(=O)CSc1nc2n[nH]c(C)c2c(=N)n1-c1cc(Cl)ccc1C (centres undefined)	-1%	-16%	-19%	-8%[59 µM]	nt
CC(C)(C)C1CCC(=NNc2ncc(C(F)(F)F)cc2Cl)CC1 (centres undefined)	79µM*	13%	-30%	26%[59 µM]	nt
c1ccc(NCc2nc3ccccc3n2CCOc2ccccc2)cc1	?	-6%	-32%	?	-14%
CC(=O)c1ccc(OC(=O)c2nc(-c3ccccc3)oc2C)cc1	?	26%	-29%	56µM*	nt
CCc1cc2cc(C)ccc2nc1SCC(=O)N1CCN(C(=O)c2ccco2)CC1	?	-8%	?	?	-10%
CCN1CCN(c2ccc(S(=O)(=O)N3CCOCC3)cc2NC(=O)c2ccccc2SC)CC1	-4%	14%	-9%	32µM*	0%
CCn1c(N)c(C(=O)NCc2ccco2)sc1=S	?	?	?	10µM*	-28%
CN(C)CCC(=O)c1ccc2c(c1)OCO2	-30%	4%	?	1.8µM*	3%

Source: PubChem (National Center for Advancing Translational Sciences (NCATS))
